# “And” between values parts separate entries of the source, which are not always exact repeats. Equal entries are not always repeated. Records with an inconclusive call do not appear. For part of these data: Potency and affinity values are given separately. The source made the active and inactive calls.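 How the source made its calls, unless noted: active means at least 20% inhibition of 6-phosphogluconate dehydrogenase activity; inactive means the rest.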
# What was measured:
# [1] = polyglutamine-triggered caspase-3 activation inhibitors, cell-based (AID 1583); conditions: polyglutamine-induced caspase-3 activation, cell assay; stronger effect = higher value;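 tested at 10 µM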
# [2] = suppressors of polyQ aggregation in yeast, 75Q-TubU reporter (AID 1593); conditions: Yeast 75Q polyglutamine aggregation reporter
# [3] = rescue of polyQ-huntingtin neuronal dysfunction in worms, whole organism, C. elegans mechanosensory neurons, N-terminal huntingtin (AID 1599); conditions: touch response, stronger effect = higher value
# [4] = inhibitors of mitochondrial cytochrome c release, biochemical, purified mitochondria (AID 1603); conditions: stronger effect = lower value;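 further: mouse liver mitochondria challenged with calcium chloride; signal normalized to the plate average as 100%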
# [5] = inhibitors of polyQ protein aggregation (AID 1604); conditions: polyglutamine-induced protein aggregation inhibition assay; stronger effect = higher value; tested at 2.5 µM
# [6] = enhancers of glutamate uptake in motor neurons, MN-1 cell line (AID 1612); conditions: MN-1 motor neuron cells, stronger effect = higher value;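 further: tested at 1 µM final; 0% = mean of DMSO vehicle wells on each plate; positive means more glutamate uptake than control and negative means less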
# [7] = suppressors of polyglutamine aggregation in yeast, 75Q-TubH (AID 1616); conditions: S. cerevisiae 75Q-TubH polyglutamine aggregation suppression; stronger effect = higher value
# [8] = biological target: 6-phosphogluconate dehydrogenase, decarboxylating (Homo sapiens) (UniProt P52209); assay: 6PGD enzyme inhibitors, primary screen, biochemical, human, recombinant enzyme, NADPH absorbance (AID 1159550); conditions: recombinant 6PGD, NADPH absorbance 341 nm; at 10 µM; stronger effect = higher value
# [9] = sensitizers of A549 cells to miR-34 induction, primary screen, imaging, A549 dox-inducible miR-34, nuclei and caspase counts (AID 1347080;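 active means compounds whose cell count with miR-34 switched on is under 0.7 times the count with it off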); conditions: A549 miR-34 inducible, Hoechst nuclei count, 48 h
# [10] = biological target: Mitogen-activated protein kinase 7 (Homo sapiens) (UniProt Q13164); assay: ERK5 transactivation activators in reporter cells, primary screen, cell-based, HTS (AID 1508626;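 active means luciferase signal above three times the same-plate solvent-only control wells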;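 further: luciferase driven by Gal4-ERK5 fusion binding five Gal4 sites before minimal TATA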); conditions: HeLa Gal4-ERK5 transactivation, 18 h, at 5 µM, stronger effect = higher value
# [11] = viability rescue of complex I mutant cybrids, primary screen, cell-based, galactose medium, ATP luminescence (AID 1645843;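 active means z-score of at least 1.8 in each of two replicates, scored against plate mean and spread of sample wells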;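 further: positive z means more ATP and so rescue of galactose-driven cybrid death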); conditions: complex I mutant cybrid cells, 72 h, stronger effect = higher value
# [12] = growth inhibition of DIPG glioma cells, dose response, cell-based, SU-DIPG-XIII, MIPE4.0, CellTiter-Glo, qHTS (AID 1347061; cut-off not given, nearly all actives have AC50 up to about 37 µM;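 further: cells exposed to compound for 48 hours before readout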); conditions: SU-DIPG-XIII viability, CellTiter-Glo ATP luminescence
# [13] = growth inhibition of DIPG glioma cells, dose response, cell-based, JHH-DIPG-1, MIPE4.0, CellTiter-Glo, qHTS (AID 1347062; cut-off not given, nearly all actives have AC50 up to about 27 µM); conditions: JHH-DIPG-1 viability, CellTiter-Glo ATP luminescence
# [14] = growth inhibition of DIPG glioma cells, dose response, cell-based, SU-DIPG-IV, MIPE4.0, CellTiter-Glo, qHTS (AID 1347063; cut-off not given, nearly all actives have AC50 up to about 30 µM;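 further: compound exposure lasted 48 hours before the viability readout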); conditions: SU-DIPG-IV viability, CellTiter-Glo ATP luminescence
# [15] = JHH-DIPG-1 glioma cell viability, MIPE5.0 library, CellTiter-Glo luminescence, qHTS (AID 1347067; cut-off not given, nearly all actives have AC50 up to about 26 µM;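 further: cells exposed to compound for 48 hours before readout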); conditions: JHH-DIPG-1 glioma viability, CellTiter-Glo ATP luminescence
# [16] = survival rescue of mitochondrial mutant cells in low glucose, primary screen, MELAS cybrids, Rieske KO mouse fibroblasts, CellTiter-Glo (AID 1508586;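 active means mean z-score across replicates of 1.96 or higher in either the MELAS or the Rieske mutant cell line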;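 further: z relative to plate mean and SD of compound and empty wells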)
# [17] = biological target: NAD(+) hydrolase SARM1 (Homo sapiens) (UniProt Q6SZW1); assay: SARM1 TIR NADase inhibitors, cell lysate, NAD-Glo luminescence (AID 1508614;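 active means compound whose remaining NAD level is above about 45 nM, limit read from the data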); conditions: SAM-TIR HEK293T lysate NADase, at 1 µM, stronger effect = higher value
# [18] = liver-stage malaria parasite growth inhibition, primary screen, cell-based, HepG2, luciferase luminescence, HepG2 viability (AID 624349; in the data active means parasite load remaining mostly below about 12%, no sharp cut-off; inactive means mostly above about 10%;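 further: 100% = mean of DMSO negative control wells on the same plate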); conditions: P. berghei liver stage in HepG2, luciferase luminescence, concentration not given here; parasite load remaining: stronger effect = lower value; viability: measured here: HepG2 viability without parasites
# [19] = stronger effect = lower value, cell number ratio, induced over uninduced
# [20] = measured here: relative caspase fold change +Dox/-Dox
# [21] = measured here: total cells with miR-34 induction, stronger effect = lower value
# [22] = measured here: total cells without miR-34 induction
# [23] = MELAS cybrid survival, CellTiter-Glo 48 h, stronger effect = higher value
# [24] = Rieske KO mouse fibroblast survival, CellTiter-Glo 72 h
# Mitogen-activated protein kinase 7 (Homo sapiens), sequence (Q13164 whole entry, looked up, the tested form may be a part): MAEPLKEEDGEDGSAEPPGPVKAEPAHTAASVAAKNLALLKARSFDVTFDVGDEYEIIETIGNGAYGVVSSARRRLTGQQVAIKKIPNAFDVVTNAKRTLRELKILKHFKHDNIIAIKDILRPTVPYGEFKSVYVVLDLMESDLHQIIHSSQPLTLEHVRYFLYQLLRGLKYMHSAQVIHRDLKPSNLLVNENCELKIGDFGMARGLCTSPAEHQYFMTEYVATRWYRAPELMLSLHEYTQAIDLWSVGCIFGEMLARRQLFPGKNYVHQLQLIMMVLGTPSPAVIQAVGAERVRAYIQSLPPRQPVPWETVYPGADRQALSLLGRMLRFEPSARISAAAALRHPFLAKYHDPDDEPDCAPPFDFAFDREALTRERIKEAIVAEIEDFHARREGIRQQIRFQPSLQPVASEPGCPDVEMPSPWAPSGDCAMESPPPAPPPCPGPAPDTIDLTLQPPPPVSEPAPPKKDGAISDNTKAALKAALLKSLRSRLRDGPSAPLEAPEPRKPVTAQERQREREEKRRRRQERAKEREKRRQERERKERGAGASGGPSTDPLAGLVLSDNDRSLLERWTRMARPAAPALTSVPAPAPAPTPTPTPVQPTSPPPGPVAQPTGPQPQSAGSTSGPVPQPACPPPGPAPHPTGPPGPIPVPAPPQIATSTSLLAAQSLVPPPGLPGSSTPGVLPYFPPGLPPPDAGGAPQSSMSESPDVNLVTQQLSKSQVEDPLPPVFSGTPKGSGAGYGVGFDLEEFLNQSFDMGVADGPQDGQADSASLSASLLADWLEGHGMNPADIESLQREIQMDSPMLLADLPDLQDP
# NAD(+) hydrolase SARM1 (Homo sapiens), sequence (Q6SZW1 whole entry, looked up): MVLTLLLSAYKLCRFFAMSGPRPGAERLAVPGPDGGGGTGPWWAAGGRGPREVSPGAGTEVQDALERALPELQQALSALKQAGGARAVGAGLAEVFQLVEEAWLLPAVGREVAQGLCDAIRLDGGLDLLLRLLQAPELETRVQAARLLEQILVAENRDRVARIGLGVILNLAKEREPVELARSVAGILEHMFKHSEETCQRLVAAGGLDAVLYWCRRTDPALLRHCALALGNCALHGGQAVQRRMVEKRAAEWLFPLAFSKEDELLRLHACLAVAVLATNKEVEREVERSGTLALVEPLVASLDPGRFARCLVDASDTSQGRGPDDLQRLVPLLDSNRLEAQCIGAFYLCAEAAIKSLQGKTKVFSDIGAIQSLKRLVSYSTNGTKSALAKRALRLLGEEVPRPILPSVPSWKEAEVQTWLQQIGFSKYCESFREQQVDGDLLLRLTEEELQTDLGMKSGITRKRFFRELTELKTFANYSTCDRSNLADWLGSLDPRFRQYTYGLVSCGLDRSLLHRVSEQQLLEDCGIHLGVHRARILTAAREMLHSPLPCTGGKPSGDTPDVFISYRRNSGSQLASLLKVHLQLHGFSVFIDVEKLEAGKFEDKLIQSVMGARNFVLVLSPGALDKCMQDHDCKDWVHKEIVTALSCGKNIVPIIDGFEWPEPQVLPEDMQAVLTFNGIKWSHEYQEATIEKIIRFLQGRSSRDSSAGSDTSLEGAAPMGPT
# 6-phosphogluconate dehydrogenase, decarboxylating (Homo sapiens), sequence (P52209 whole entry, looked up): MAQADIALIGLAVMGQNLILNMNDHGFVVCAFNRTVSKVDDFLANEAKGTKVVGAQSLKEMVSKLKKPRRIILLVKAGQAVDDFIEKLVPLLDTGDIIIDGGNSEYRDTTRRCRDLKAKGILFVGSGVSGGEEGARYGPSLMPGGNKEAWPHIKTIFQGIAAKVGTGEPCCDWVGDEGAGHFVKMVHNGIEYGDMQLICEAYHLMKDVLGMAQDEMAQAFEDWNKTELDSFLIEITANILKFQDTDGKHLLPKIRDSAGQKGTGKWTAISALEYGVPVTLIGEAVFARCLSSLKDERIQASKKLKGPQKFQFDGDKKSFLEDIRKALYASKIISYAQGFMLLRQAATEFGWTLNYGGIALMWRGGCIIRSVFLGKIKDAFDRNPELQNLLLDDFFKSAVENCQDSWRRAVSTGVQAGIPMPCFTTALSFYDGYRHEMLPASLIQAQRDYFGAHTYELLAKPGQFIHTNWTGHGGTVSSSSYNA
smiles,measurement,setting,value
O=C(O)c1c2ccccc2cc2ccccc12,inhibition,[1],-6.04%
same,score,[2],0.43
same,rescue above control,[3],12.4
same,cytochrome c release ratio,[4],0.85
same,inhibition of aggregation,[5],33.3%
same,glutamate uptake change,[6],11%
same,aggregation suppression score,[7],0.249
same,inhibition,[8],-1.37% (inactive)
same,fold change,[9]; [19],0.92 (inactive)
same,fold change,[9]; [20],0.787
same,cell count,[9]; [21],9100
same,cell count,[9]; [22],9890
same,luciferase signal,[10],56 AU (inactive)
same,z-score,[11],0.475 (inactive)
O=C(O)Cc1nn(Cc2ccc(Br)cc2F)c(=O)c2ccccc12,inhibition,[8],11.5% (inactive)
same,fold change,[9]; [19],0.972 (inactive)
same,fold change,[9]; [20],0.601
same,cell count,[9]; [21],8710
same,cell count,[9]; [22],8960
same,z-score,[11],0.945 (inactive)
C[C@@]12C[C@@]3(O)O[C@@H](O1)[C@]1(COC(=O)c4ccccc4)[C@H]3C[C@@]12O[C@@H]1O[C@H](CO)[C@@H](O)[C@H](O)[C@H]1O,inhibition,[8],-7.19% (inactive)
same,outcome,[12],inactive
same,outcome,[13],inactive
same,luciferase signal,[10],60 AU (inactive)
COc1cc2c(c(OC)c1OC)-c1ccc(OC)c(=O)cc1C(NC(C)=O)CC2 (stereo not given),inhibition,[8],-26.1% (inactive)
same,fold change,[9]; [19],0.969 (inactive)
same,fold change,[9]; [20],1.26
same,cell count,[9]; [21],1510
same,cell count,[9]; [22],1550
same,z-score,[11],-0.44 (inactive)
COc1c(O)cc2c(c1O)[C@@H]1O[C@H](CO)[C@@H](O)[C@H](O)[C@H]1OC2=O,inhibition,[8],2.56% (inactive)
same,outcome,[12],inactive
same,outcome,[13],inactive
same,outcome,[14],inactive
same,luciferase signal,[10],48 AU (inactive)
COc1ccc(-c2cc(=O)c3c(O)cc(O[C@@H]4O[C@H](CO[C@@H]5O[C@@H](C)[C@H](O)[C@@H](O)[C@H]5O)[C@@H](O)[C@H](O)[C@H]4O)cc3o2)cc1O,inhibition,[8],7.55% (inactive)
same,outcome,[13],inactive
same,outcome,[14],inactive
same,outcome,[15],inactive
same,z-score,[16]; [23],0.526 (inactive)
same,z-score,[16]; [24],0.0112
same,remaining NAD,[17],10 nM (inactive)
same,luciferase signal,[10],80 AU (inactive)
O=C(O)c1cc(=O)c2ccc(Cl)cc2[nH]1,inhibition,[8],15.5% (inactive)
same,fold change,[9]; [19],0.965 (inactive)
same,fold change,[9]; [20],1.21
same,cell count,[9]; [21],8410
same,cell count,[9]; [22],8710
same,z-score,[11],-0.2 (inactive)
CCC[C@@H]1C[C@@H](C(=O)N[C@@H]([C@H]2O[C@H](SC)[C@H](O)[C@@H](O)[C@H]2O)[C@H](C)Cl)N(C)C1,parasite load remaining,[18],69.6% (inactive) and 41% (inactive)
same,viability,[18],232% and 102%
same,inhibition,[8],8.56% (inactive)
same,outcome,[15],inactive
same,fold change,[9]; [19],0.93 (inactive) and 0.912 (inactive)
same,fold change,[9]; [20],1.22 and 1
same,cell count,[9]; [21],9830 and 9930
same,cell count,[9]; [22],10600 and 10900
same,z-score,[16]; [23],-0.831 (inactive) and -0.519 (inactive)
same,z-score,[16]; [24],-0.0935 and -0.00307
same,remaining NAD,[17],10 nM (inactive)
same,luciferase signal,[10],136 AU (inactive)
same,z-score,[11],-0.225 (inactive) and 0.615 (inactive)
C[C@H](CCC(=O)O)[C@H]1CC[C@H]2[C@@H]3CC[C@@H]4C[C@H](O)CC[C@]4(C)[C@H]3CC[C@]12C,parasite load remaining,[18],106% (inactive)
same,viability,[18],101%
same,inhibition,[8],3.51% (inactive)
same,fold change,[9]; [19],0.876 (inactive)
same,fold change,[9]; [20],1.28
same,cell count,[9]; [21],8840
same,cell count,[9]; [22],10100
same,z-score,[16]; [23],0.139 (inactive)
same,z-score,[16]; [24],-0.0326
same,luciferase signal,[10],76 AU (inactive)
O=C1O[C@H]([C@@H](O)CO)C(O)=C1O,parasite load remaining,[18],-6.73% (active)
same,viability,[18],110%
same,inhibition,[8],-9.94% (inactive)
same,fold change,[9]; [19],0.839 (inactive)
same,fold change,[9]; [20],1.22
same,cell count,[9]; [21],7560
same,cell count,[9]; [22],9010
same,z-score,[16]; [23],-0.883 (inactive)
same,z-score,[16]; [24],-0.395
same,remaining NAD,[17],10 nM (inactive)
same,luciferase signal,[10],60 AU (inactive)
CO/N=C(\C(=O)N[C@@H]1C(=O)N2C(C(=O)OCOC(=O)C(C)(C)C)=C(/C=C\c3scnc3C)CS[C@H]12)c1csc(N)n1,inhibition,[8],-4.41% (inactive)
same,outcome,[12],inactive
same,outcome,[13],inactive
same,remaining NAD,[17],10 nM (inactive)
COc1ccc(-c2cc(=O)c3c(O)c(OC)c(OC)cc3o2)cc1O,inhibition,[8],3.27% (inactive)
same,fold change,[9]; [19],1.03 (inactive)
same,fold change,[9]; [20],0.681
same,cell count,[9]; [21],5880
same,cell count,[9]; [22],5680
same,z-score,[11],0.86 (inactive)
NCCCCCCNS(=O)(=O)c1cccc2c(Cl)cccc12,inhibition,[1],-15.2% and 22.6% and 2.95%
same,score,[2],1.04 and 1.62 and 0.88
same,rescue above control,[3],4.12 and -5.26 and -2.52
same,cytochrome c release ratio,[4],1.16 and 0.95 and 1.09
same,inhibition of aggregation,[5],51% and 55.6% and 36.6%
same,glutamate uptake change,[6],18.7% and -10.2% and 14.1%
same,aggregation suppression score,[7],0.802 and 0.897 and 0.965
same,inhibition,[8],8.63% (inactive)
same,fold change,[9]; [19],0.955 (inactive)
same,fold change,[9]; [20],0.859
same,cell count,[9]; [21],4060
same,cell count,[9]; [22],4250

# From PubChem BioAssay
